From PubChem BioAssay (Tox21)
Results filed as inconclusive are left out. Activity calls are given as the source filed them. Unless noted, the call rests on the fitted dose curve; in most records, active means well fitted curve in the direction sought with a large enough effect in the repeat runs; inconclusive means weak or mixed curves; inactive means no such curve, though single readings can be large; an effect the other way counts as inactive or inconclusive.

Columns and labels:
[1] = A CellTox Green Cytotoxicity Assay to monitor cytotoxicity in HepG2 cells - 16 hour (AID 1224876); further: nearly all actives have a fitted effect of over 45% in size
Summary of the method: (§1)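 HepG2 cells, 600/well, preincubated 5 h with CellTox Green dye, then exposed to Tox21 compounds in DMSO at 37 C for up to 40 h. Dead-cell DNA fluorescence read at the indicated time point.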

[2] = qHTS RealTime-Glo MT Cell Viability Assay in HepG2 cells - 32 hour (AID 1224877); further: nearly all actives have a fitted effect of over 55% in size
Summary of the method: (§2)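 HepG2 suspension premixed with RealTime-Glo reagents is plated at 600 cells per well and left 5 h at 37 C/5% CO2. Compounds in DMSO then go in, and bioluminescence reflecting viable cell number is recorded over 40 h.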

[3] = A CellTox Green Cytotoxicity Assay to monitor cytotoxicity in HepG2 cells - 24 hour (AID 1224878); further: nearly all actives have a fitted effect of over 45% in size
Summary of the method: as §1

[4] = A CellTox Green Cytotoxicity Assay to monitor cytotoxicity in HepG2 cells - 40 hour (AID 1224879); further: nearly all actives have a fitted effect of over 40% in size
Summary of the method: as §1

[5] = qHTS RealTime-Glo MT Cell Viability Assay in HEK293 cells - 0 hour (AID 1224880); further: top concentration of the series differs between compounds; nearly all actives have a fitted effect of over 45% in size
Summary of the method: (§3)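 600 cells/well were plated with the nonlytic NanoLuc/prosubstrate reagent, pre-incubated 5 h, then given 23 nL of compound in DMSO. Incubation at 37 C for 40 h, with luminescence from viable-cell-reduced substrate read repeatedly from 0 h.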

[6] = A CellTox Green Cytotoxicity Assay to monitor cytotoxicity in HEK293 cells - 32 hour (AID 1224881); further: nearly all actives have a fitted effect of over 40% in size
Summary of the method: (§4)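 HEK293 cells, 600/well, were preincubated 5 hours and then exposed to compounds at 37 C for up to 40 hours. A cell-impermeant cyanine dye staining dead-cell DNA was read by fluorescence at 0, 8, 16, 24, 32 and 40 h time points.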

[7] = A CellTox Green Cytotoxicity Assay to monitor cytotoxicity in HepG2 cells - 0 hour (AID 1224882); further: nearly all actives have a fitted effect of over 35% in size
Summary of the method: as §1

[8] = A CellTox Green Cytotoxicity Assay to monitor cytotoxicity in HepG2 cells - 32 hour (AID 1224883); further: nearly all actives have a fitted effect of over 50% in size
Summary of the method: as §1

[9] = A CellTox Green Cytotoxicity Assay to monitor cytotoxicity in HEK293 cells - 8 hour (AID 1224884); further: nearly all actives have a fitted effect of over 35% in size
Summary of the method: as §4

[10] = qHTS RealTime-Glo MT Cell Viability Assay in HepG2 cells - 16 hour (AID 1224885); further: nearly all actives have a fitted effect of over 50% in size
Summary of the method: as §2

[11] = qHTS RealTime-Glo MT Cell Viability Assay in HEK293 cells - 24 hour (AID 1224886); further: top concentration of the series differs between compounds; nearly all actives have a fitted effect of over 50% in size
Summary of the method: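 Reads taken at 0, 8, 16, 24, 32 and 40 h from the same wells. HEK293 cells (600/well) carried RealTime-Glo reagents from seeding, with compound added after a 5 h settle at 37 C.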

[12] = qHTS RealTime-Glo MT Cell Viability Assay in HEK293 cells - 8 hour (AID 1224887); further: top concentration of the series differs between compounds; nearly all actives have a fitted effect of over 50% in size
Summary of the method: as §3

[13] = A CellTox Green Cytotoxicity Assay to monitor cytotoxicity in HEK293 cells - 16 hour (AID 1224888); further: nearly all actives have a fitted effect of over 35% in size
Summary of the method: as §4

[14] = qHTS RealTime-Glo MT Cell Viability Assay in HepG2 cells - 0 hour (AID 1224889); further: nearly all actives have a fitted effect of over 50% in size
Summary of the method: as §2

[15] = A CellTox Green Cytotoxicity Assay to monitor cytotoxicity in HepG2 cells - 8 hour (AID 1224890); further: nearly all actives have a fitted effect of over 45% in size
Summary of the method: as §1

[16] = qHTS assay to identify small molecule antagonists of the estrogen receptor alpha (ER-alpha) signaling pathway using the BG1 cell line in the presence of 0.1 nM 17-beta-estradiol - cell viability counter screen (AID 1259241); further: nearly all actives have a fitted effect of over 40% in size
Summary of the method: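 Cytotoxicity counter-screen: live-cell protease activity measured by fluorescence (30 min reagent step) in the same wells. Cells were VM7Luc4E2 with endogenous ER-alpha and ERE-driven luciferase, treated 22 hr at 37C alongside 0.1 nM 17beta-estradiol final.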

[17] = qHTS assay to identify small molecule antagonists of the androgen receptor (AR) signaling pathway using the MDA cell line in the presence of 0.5 nM R1881 - cell viability counter screen (AID 1259242); further: nearly all actives have a fitted effect of over 45% in size
Summary of the method: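 MDA-kb2 cells (MMTV-luciferase, AR/GR responsive) were treated with compounds plus 0.5 nM R1881 (final) for 16 hr at 37C, 0% CO2. Viability was then read in the same wells as live-cell protease fluorescence (CellTiter-Fluor, 30 min).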

[18] = biological target: Androgen receptor (Homo sapiens) (UniProt P10275); experiment: qHTS assay to identify small molecule antagonists of the androgen receptor (AR) signaling pathway using the MDA cell line in the presence of 0.5 nM R1881 (AID 1259243); further: nearly all actives have a fitted effect of over 50% in size
Chain of Androgen receptor (Homo sapiens) (P10275 whole entry, looked up): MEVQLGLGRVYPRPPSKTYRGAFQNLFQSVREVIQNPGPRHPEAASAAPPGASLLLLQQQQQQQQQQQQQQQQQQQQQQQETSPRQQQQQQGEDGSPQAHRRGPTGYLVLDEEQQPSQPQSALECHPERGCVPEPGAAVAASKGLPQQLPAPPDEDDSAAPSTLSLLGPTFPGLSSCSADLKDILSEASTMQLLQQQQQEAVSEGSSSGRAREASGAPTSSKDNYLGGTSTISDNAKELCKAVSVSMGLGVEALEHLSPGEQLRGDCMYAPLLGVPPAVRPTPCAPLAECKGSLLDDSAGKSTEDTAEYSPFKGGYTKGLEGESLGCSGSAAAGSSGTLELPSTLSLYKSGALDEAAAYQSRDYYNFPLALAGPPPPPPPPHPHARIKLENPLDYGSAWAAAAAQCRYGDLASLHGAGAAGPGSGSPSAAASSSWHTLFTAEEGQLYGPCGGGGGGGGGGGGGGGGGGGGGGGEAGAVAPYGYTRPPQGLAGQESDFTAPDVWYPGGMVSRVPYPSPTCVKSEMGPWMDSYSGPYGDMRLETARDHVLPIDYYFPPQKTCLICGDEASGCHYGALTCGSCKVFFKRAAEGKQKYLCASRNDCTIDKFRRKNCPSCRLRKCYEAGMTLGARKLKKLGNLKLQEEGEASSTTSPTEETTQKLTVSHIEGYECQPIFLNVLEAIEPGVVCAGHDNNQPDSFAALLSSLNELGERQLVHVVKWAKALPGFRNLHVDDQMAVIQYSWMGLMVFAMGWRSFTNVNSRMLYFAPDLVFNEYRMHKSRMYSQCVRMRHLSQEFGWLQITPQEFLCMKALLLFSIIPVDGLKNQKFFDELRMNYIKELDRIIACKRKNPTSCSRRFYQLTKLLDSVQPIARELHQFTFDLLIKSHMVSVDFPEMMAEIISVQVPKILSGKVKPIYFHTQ
Summary of the method: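 MDA-kb2 cells (MMTV-luciferase, responsive to AR and GR) at 3,000/well, rested 5 h at 37C, 0% CO2, then given compounds plus 0.5 nM R1881 (final) for 16 hr. Luciferase read with ONE-Glo after 30 min at room temperature.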

[19] = biological target: Estrogen receptor (Homo sapiens) (UniProt P03372); experiment: qHTS assay to identify small molecule antagonists of the estrogen receptor alpha (ER-alpha) signaling pathway using the BG1 cell line in the presence of 0.1 nM 17-beta-estradiol (AID 1259244); further: nearly all actives have a fitted effect of over 50% in size
Chain of Estrogen receptor (Homo sapiens) (P03372 whole entry, looked up): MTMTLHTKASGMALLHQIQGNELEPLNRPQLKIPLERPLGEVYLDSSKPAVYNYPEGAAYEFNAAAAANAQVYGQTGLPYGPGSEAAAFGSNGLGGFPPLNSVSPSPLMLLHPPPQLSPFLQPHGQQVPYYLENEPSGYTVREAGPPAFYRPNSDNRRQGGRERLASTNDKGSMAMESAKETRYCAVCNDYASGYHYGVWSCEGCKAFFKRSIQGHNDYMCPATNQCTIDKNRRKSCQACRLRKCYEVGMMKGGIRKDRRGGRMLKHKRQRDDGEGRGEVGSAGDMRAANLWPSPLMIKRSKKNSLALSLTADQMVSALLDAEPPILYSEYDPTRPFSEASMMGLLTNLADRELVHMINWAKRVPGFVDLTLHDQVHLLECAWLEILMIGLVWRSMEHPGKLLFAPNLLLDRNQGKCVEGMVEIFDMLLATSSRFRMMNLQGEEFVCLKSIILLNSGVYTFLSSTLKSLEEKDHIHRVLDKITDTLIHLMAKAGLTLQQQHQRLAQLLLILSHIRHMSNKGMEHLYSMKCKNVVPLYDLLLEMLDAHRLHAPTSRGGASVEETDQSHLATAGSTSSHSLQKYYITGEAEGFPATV
Summary of the method: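 VM7Luc4E2 cells (endogenous full-length ER-alpha, 4×ERE-luciferase), kept 5 days in phenol red-free, charcoal-stripped FBS medium; 4,000 cells/well. Compounds added with 0.1 nM (final) 17beta-estradiol, 22 hr at 37C; luminescence read with ONE-Glo after 30 min.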

[20] = qHTS assay to identify small molecule phospholipidosis (PLD) inducers (AID 1259344; active means well fitted curve in the direction sought with a large enough effect; an effect the other way counts as inactive or inconclusive)
Summary of the method: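 Phospholipidosis is scored by imaging LipidTOX-stained pits in HepG2 cells exposed to compound for 24 h at 37 C; pit counts and integrated intensities per well and per cell serve as outputs.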

Measured: Potency

COc1cc(/C=C/C(N)=O)cc(OC)c1OC
not listed: [20]
inactive: all other assays above

CC(=O)CC(=O)Nc1ccc(C)cc1C
not listed: [14] | [19] | [20]
inactive: all other assays above

CO/N=C(/C(=O)N[C@@H]1C(=O)N2C(C(=O)[O-])=C(C[n+]3ccn4ncccc43)CS[C@H]12)c1nsc(N)n1
not listed: [18]
inactive: all other assays above

c1ccc(B(c2ccccc2)c2ccccc2)cc1
not listed: [11] | [18] | [20]
inactive: all other assays above

O=C=NCC1CCCC(CN=C=O)C1 (stereo not drawn)
not listed: [11] | [18] | [20]
inactive: all other assays above

CC(N)CCCC(C)(C)O (stereo not drawn)
not listed: [18] | [19]
inactive: all other assays above

C=CC(=O)OCC1CCCO1 (stereo not drawn)
not listed: [18] | [20]
inactive: all other assays above

CCCCOC(=O)C(C)O (stereo not drawn)
not listed: [18] | [20]
inactive: all other assays above

CC(Oc1cc(Cl)ccc1Cl)C(=O)O (stereo not drawn)
not listed: [12] | [19] | [20]
inactive: all other assays above

CC(=O)O[C@@H]1CC2CCC1(C)C2(C)C (stereo partly drawn)
not listed: [19]
inactive: all other assays above

Cc1c(C(=O)c2c[nH]n(C)c2=O)ccc(S(C)(=O)=O)c1C1=NOCC1
not listed: [20]
inactive: all other assays above

N#Cc1cscn1
not listed: [14] | [18] | [19] | [20]
inactive: all other assays above

Cc1ccc(C(C)NC(=O)[C@@H](NC(=O)OC(C)C)C(C)C)cc1 (stereo partly drawn)
not listed: [14] | [18] | [19] | [20]
inactive: all other assays above

CCC/C=C(\C=O)CC
not listed: [18] | [20]
inactive: all other assays above
